From PubChem BioAssay (NCI)
This is part of a sample that, as a whole, favours compounds with a hit. Of some 83,000 tested, about 20% had one in any assay.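 Interpretation: 100, growth as untreated; towards 0, rising growth inhibition; 0, no net growth; 0 to -100, cell death. Compounds scoring below 10 were considered active.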 A number with no mark means an inactive call. The source made the active and inactive calls.

test system: CAKI-1 renal; test: NCI-60 one-dose screen, 48 h (100 = growth as untreated, 0 = no growth, -100 = all killed); conditions: 10 µM unless noted

First: NC(=O)c1c(NC(=O)c2ccc(Cl)cc2)sc2c1CCC(=O)C2
Second: O=C(CCC(=O)c1nc2ncccc2[nH]1)NN1C(=O)CSC1c1ccc(Cl)cc1 (configuration not stated)
The growth of the first is lower: 18.6% for the first, 84.2% for the second.

First: Nc1c(C(=O)Nc2cccc3ncccc23)sc2nc3c(cc12)C(=O)CCC3
Second: COc1cc2c(c(OC)c1OC)C(=O)CC(c1cccc(NC(=O)c3ccccc3Br)c1)O2 (configuration not stated)
The growth of the first is lower: 58.8% for the first, 109% for the second.

Going from `CCOC(=O)c1cn2ncnc(Oc3ccc(NC(=O)NC4CC4)c(F)c3)c2c1C` to `CCCC(O)Cn1ncc(C(=O)OCC)c1NC(=O)NCc1cccc(F)c1` (configuration not stated), the growth falls from 102% to 84.6%.

Going from `CCOC(=O)c1c2c(n3c1NCC3)-c1ccccc1C2=O` to `COc1cc2c3c(c1O)-c1ccccc1[C@@H]1OC(=O)N(CC2)[C@H]31`, the growth rises from 89.9% to 95.4%.

Compared with `COc1ccc2nc(Cl)c(/C=C/C(=O)c3ccc(NC(=O)CSc4nnc(-c5ccc(Cl)c(Cl)c5)n4-c4ccccc4)cc3)cc2c1`, `COc1ccc(/C=C/C(=O)c2ccc(NC(=O)CSc3nnc(-c4cc(-c5ccccc5)nc5ccccc45)n3-c3ccccc3)cc2)cc1` is higher in growth: 77.6% for the first, 90% for the second.

First: CS(=O)(=O)Nc1cncc(-c2ccc3ncnc(Nc4ccc(F)c(Cl)c4)c3c2)c1
Second: C#CCOc1ccc2ncnc(Nc3cccc(NC(=O)CCl)c3)c2c1
The growth of the first is lower: 44.7% for the first, 81.2% for the second.

Going from `Cc1ccc(-c2nc(C#N)c(S(=O)(=O)NCCO)o2)cc1` to `CCNc1nc(-c2ccc(F)cc2)c(C#N)c(=O)n1C`, the growth falls from 71% to 53.3%.

Compared with `O=C1OCC2=C1C(c1cccc(C(F)(F)F)c1)c1cc3c(cc1N2CCO)OCO3` (configuration not stated), `O=C(O)C1CN(c2cccc(Cl)c2)N(c2cccc(Cl)c2)C1=O` (configuration not stated) is higher in growth: 26.8% for the first, 92.8% for the second.

Going from `CCN1C(=S)N(CC)C2C1NC(=S)N2/N=C/C=C/c1ccccc1OC` (configuration not stated) to `O=C(CN1C(=O)NC2NC(=O)NC21)N/N=C/c1ccc(Cl)cc1Cl` (configuration not stated), the growth rises from 34.1% to 88.2%.

First: COc1cc(-c2nc3occn3c2-c2ccnc(NCCCNS(=O)(=O)c3ccccc3)n2)ccc1F
Second: CC(C)CSc1oc(-c2ccccc2)nc1S(=O)(=O)c1ccccc1
The growth of the first is lower: 29.7% for the first, 76.7% for the second.

Compared with `O=C(O)c1cccc(N/C=C/C(=O)c2cc3cc(Br)ccc3oc2=O)c1`, `COc1cccc(Nc2ccnc3[nH]c4ccc([N+](=O)[O-])cc4c23)c1` is lower in growth: 86.3% for the first, 28.8% for the second.

Going from `N#Cc1c(Nc2ccc(F)cc2)n[nH]c1-c1cccs1` to `CN(C)c1ccc(/C=C/C(=O)c2ccc(Nc3nc(Nc4ccc(F)cc4)nc(Nc4ccc(Cl)cc4)n3)cc2)cc1`, the growth falls from 88.9% to 70.9%.

First: CC12CCC(/C(=C/NNc3ccc([N+](=O)[O-])cc3[N+](=O)[O-])C1=O)C2(C)C (configuration not stated)
Second: COC(=O)c1nc(-c2ccccc2)oc1S(=O)(=O)N1CCC(C(N)=O)CC1
The growth of the first is lower: 46.8% for the first, 49.5% for the second.

Compared with `S=c1[nH]c2cc(Cl)ccc2o1`, `Cc1ccc2nc(Cl)c(Cn3nnnc3SCc3ccccc3)cc2c1` is lower in growth: 97.8% for the first, 72.1% for the second.

Going from `Cn1c(=O)c2c(nc(NC3=NS(=O)(=O)c4ccccc43)n2Cc2ccccc2)n(C)c1=O` to `CN(C)c1ccc(/C=C2/C=C(c3ccccc3)OC2=O)cc1`, the growth rises from 83.7% to 91.3%.

First: CC(C)(CO)N(CCO)CCO
Second: COc1ccc(C/C(C)=C(/c2ccc(OCCN3CCCCCC3)cc2)c2ccc(OC(=O)NCc3ccccc3)cc2)cc1
The growth of the first is higher: 100% for the first, 92.8% for the second.

`NNC(=S)N/N=C/c1ccccn1` showed a growth of 14.2%.

With `O=C1/C(=C/c2ccc(Br)cc2)COc2ccc(O)c(O)c21` the growth was -36% (active).
In the case of `C#CCOc1cccc(-c2ncc3cc(NC(=O)CCl)ccc3n2)c1`, the growth is reported as -27.3% (active).
With `CC(=O)c1c(Nc2ccc(F)c(F)c2F)[nH]c2c(F)cc(F)cc2c1=O` the growth was -10.4% (active).
For `Clc1nn2c(Cn3cnc4c(NCc5ccccc5)ncnc43)nnc2c2ccccc12`, the growth was 3.56% (active).

test system: A498 renal; test: as above; conditions: 10 µM unless noted

First: NC(=O)c1c(NC(=O)c2ccc(Cl)cc2)sc2c1CCC(=O)C2
Second: O=C(CCC(=O)c1nc2ncccc2[nH]1)NN1C(=O)CSC1c1ccc(Cl)cc1 (configuration not stated)
The growth of the first is lower: 77% for the first, 111% for the second.

Going from `CCOC(=O)c1cn2ncnc(Oc3ccc(NC(=O)NC4CC4)c(F)c3)c2c1C` to `CCCC(O)Cn1ncc(C(=O)OCC)c1NC(=O)NCc1cccc(F)c1` (configuration not stated), the growth rises from 54.2% to 108%.

Going from `CCOC(=O)c1c2c(n3c1NCC3)-c1ccccc1C2=O` to `COc1cc2c3c(c1O)-c1ccccc1[C@@H]1OC(=O)N(CC2)[C@H]31`, the growth falls from 100% to 92.9%.

Going from `COc1ccc2nc(Cl)c(/C=C/C(=O)c3ccc(NC(=O)CSc4nnc(-c5ccc(Cl)c(Cl)c5)n4-c4ccccc4)cc3)cc2c1` to `COc1ccc(/C=C/C(=O)c2ccc(NC(=O)CSc3nnc(-c4cc(-c5ccccc5)nc5ccccc45)n3-c3ccccc3)cc2)cc1`, the growth falls from 87% to 85.3%.

Compared with `Cc1ccc(-c2nc(C#N)c(S(=O)(=O)NCCO)o2)cc1`, `CC(C)CSc1oc(-c2ccccc2)nc1S(=O)(=O)c1ccccc1` is lower in growth: 108% for the first, 84.9% for the second.

Going from `O=C1OCC2=C1C(c1cccc(C(F)(F)F)c1)c1cc3c(cc1N2CCO)OCO3` (configuration not stated) to `O=C1/C(=C/c2ccc(Br)cc2)COc2ccc(O)c(O)c21`, the growth rises from 20.9% to 98.9%.

Compared with `Cc1[nH]c(C(=O)Nc2cccc(OC3CCNCC3)c2)c(Cl)c1Cl`, `C#CCOc1cccc(-c2ncc3cc(NC(=O)CCl)ccc3n2)c1` is higher in growth: 25.1% for the first, 88.1% for the second.

First: CCN1C(=S)N(CC)C2C1NC(=S)N2/N=C/C=C/c1ccccc1OC (configuration not stated)
Second: O=C(CN1C(=O)NC2NC(=O)NC21)N/N=C/c1ccc(Cl)cc1Cl (configuration not stated)
The growth of the first is lower: 16.3% for the first, 112% for the second.

Compared with `COc1cc(-c2nc3occn3c2-c2ccnc(NCCCNS(=O)(=O)c3ccccc3)n2)ccc1F`, `Clc1nn2c(Cn3cnc4c(NCc5ccccc5)ncnc43)nnc2c2ccccc12` is lower in growth: 57.1% for the first, 22.5% for the second.

Compared with `O=C(O)c1cccc(N/C=C/C(=O)c2cc3cc(Br)ccc3oc2=O)c1`, `COc1cc2c(c(OC)c1OC)C(=O)CC(c1cccc(NC(=O)c3ccccc3Br)c1)O2` (configuration not stated) is lower in growth: 92.5% for the first, 75.9% for the second.

Going from `N#Cc1c(Nc2ccc(F)cc2)n[nH]c1-c1cccs1` to `COc1cccc(Nc2ccnc3[nH]c4ccc([N+](=O)[O-])cc4c23)c1`, the growth falls from 103% to 43.5%.

Going from `COc1ccc(C2C(C#N)=C(N)Oc3c2sc2c(Br)cccc32)cc1` (configuration not stated) to `C#CCOc1ccc2ncnc(Nc3cccc(NC(=O)CCl)c3)c2c1`, the growth rises from 27% to 89.1%.

Going from `CC12CCC(/C(=C/NNc3ccc([N+](=O)[O-])cc3[N+](=O)[O-])C1=O)C2(C)C` (configuration not stated) to `COC(=O)c1nc(-c2ccccc2)oc1S(=O)(=O)N1CCC(C(N)=O)CC1`, the growth falls from 88.5% to 87.4%.

Compared with `S=c1[nH]c2cc(Cl)ccc2o1`, `O=C(O)C1CN(c2cccc(Cl)c2)N(c2cccc(Cl)c2)C1=O` (configuration not stated) is higher in growth: 91.8% for the first, 110% for the second.

First: Cn1c(=O)c2c(nc(NC3=NS(=O)(=O)c4ccccc43)n2Cc2ccccc2)n(C)c1=O
Second: Cc1ccc2nc(Cl)c(Cn3nnnc3SCc3ccccc3)cc2c1
The growth of the first is lower: 60.4% for the first, 74.5% for the second.

Going from `CC(C)(CO)N(CCO)CCO` to `COc1ccc(C/C(C)=C(/c2ccc(OCCN3CCCCCC3)cc2)c2ccc(OC(=O)NCc3ccccc3)cc2)cc1`, the growth falls from 111% to 97.3%.

Compared with `NNC(=S)N/N=C/c1ccccn1`, `CN(C)c1ccc(/C=C2/C=C(c3ccccc3)OC2=O)cc1` is higher in growth: 70.4% for the first, 95.8% for the second.

`CN(C)c1ccc(/C=C/C(=O)c2ccc(Nc3nc(Nc4ccc(F)cc4)nc(Nc4ccc(Cl)cc4)n3)cc2)cc1` was tested, and the growth was 83.4%.

`Nc1c(C(=O)Nc2cccc3ncccc23)sc2nc3c(cc12)C(=O)CCC3` was tested, and the growth was 4.53% (active).
`CS(=O)(=O)Nc1cncc(-c2ccc3ncnc(Nc4ccc(F)c(Cl)c4)c3c2)c1` was tested, and the growth was -7.33% (active).
With `CCNc1nc(-c2ccc(F)cc2)c(C#N)c(=O)n1C` the growth was -9.07% (active).
`CC(=O)c1c(Nc2ccc(F)c(F)c2F)[nH]c2c(F)cc(F)cc2c1=O` was tested, and the growth was -33.4% (active).
`CCn1cc(C2=C(c3cn(C)c4ncccc34)C(=O)NC2=O)c2cccnc21` was tested, and the growth was -2.35% (active).
